In all, about 65,000 compounds went through this assay and about 45 (0.07%) were called active. A selection follows. A number with no mark means an inactive call. The call rests on the fitted dose curve.
tested on: Schistosoma mansoni peroxiredoxin 2 (Prx2); experiment: Schistosoma Mansoni Peroxiredoxins (Prx2); settings: S. mansoni Prx2 activity coupled to TGR/GSH (TGR is thioredoxin glutathione reductase), NADPH fluorescence loss, qHTS
Description: NIH Molecular Libraries Screening Centers Network [MLSCN]
NIH Chemical Genomics Center [NCGC]
David Williams [Illinois State University]
Schistosoma mansoni, a causative agent of schistosomiasis, resides in the bloodstream of their host up to 30 years without being eliminated by the host immune attack. One proposed survival mechanism is the production of an antioxidant "firewall" that neutralizes the oxidative assault of the host's immune attack. Schistosoma mansoni peroxiredoxins (Prx) are important parasite antioxidant proteins that play a crucial role in redox balance mechanisms. […] First, the proteins are essential for the parasite survival. […] Third, the protein(s) is amenable for study at the molecular level and can be produced in bacteria in large quantities, in soluble and active form. Inhibition of Prx activity was screened in a coupled-enzyme format with reducing equivalents being transferred from NADPH to […] intermediate via thioredoxin/glutathione reductase (TGR)-catalyzed reaction, then from thioredoxin to hydrogen peroxide via Prx-catalyzed electron transfer. A decrease in the fluorescence intensity of NADPH was used to measure the enzyme activity. Purified S. mansoni TGR and Prx were provided by Professor David L. Williams, Illinois State University.
NCGC Assay Protocol Summary:
100 mM phosphate buffer, pH 7.4, 10 mM EDTA, 0.01% Tween-20.
100 uM NADPH/25 nM TGR/700 uM GSH/50 nM Prx2 mixture in columns 1, 2, 5-48. Titration of control potassium antimonyl tartrate (PAT, from 1 mM, then 1:5) pin-transferred to lower half of column 2. Column 1 and upper half of column 2 are neutral (100% activity).
Three uL of reagents were dispensed to 1536-well Greiner black plates. Compounds and controls (20 nL) were transferred via Kalypsys PinTool. The plates were incubated for 15 min at room temperature, and then a 1 uL aliquot of 400 uM NADPH/700 uM GSH was added, immediately followed by a 1uL aliquot of 2.5 mM H2O2 (to start the reaction). The plate was transferred to ViewLux (Perkin-Elmer) High-throughput CCD imager where kinetic measurements (every 30 sec, for a total of 8 min) of NADPH fluorescence were taken using 365 nm excitation/450 nm emission filter set. During dispense, enzyme-containing reagent bottles were kept submerged into 4 deg C water bath to minimize degradation.
Keywords: NIH Roadmap, MLSCN, MLI, MLSMR, David Williams, Peroxyredoxin, Schistosoma mansoni, prx2, prx, , qHTS, NCGC
Potency means the concentration at half of the fitted maximal effect.

Compound	Potency [µM]
CS(=O)(=O)N1CCC[C@@]2(CCN(c3ccncc3)C2)C1	> 57
CCS(=O)(=O)N(C)[C@@H]1c2cc(C#N)ccc2OC(C)(C)[C@H]1O	> 57
O=C(c1ccco1)N1CCC[C@@]2(CCN(Cc3nccs3)C2)C1	> 57
COC(=O)[C@@]1(Cc2ccc(F)cc2)[C@H]2c3cc(C(=O)N4CCCC4)n(C[C@H](O)CO)c3C[C@H]2CN1C(=O)c1ccccc1	> 57
Cc1nc2cnc(Nc3ccccc3)nc2n(Cc2ccc(F)cc2)c1=O	> 57
O=C(c1cccc(F)c1)N1CCC2(CC1)CCN(c1ccccc1)CC2	> 57
Cc1nc2cnc(Oc3cccc(Cl)c3)nc2n(C2CC2)c1=O	> 57
NC[C@@H]1O[C@H](O[C@@H]2[C@H](O[C@@H]3O[C@H](CO)[C@@H](COC[C@H]4O[C@@H](CN)[C@@H](O)[C@@H](O)[C@@H]4N)[C@@H]3O)[C@@H](O)[C@@H](N)C[C@H]2N)[C@@H](N)[C@H](O)[C@@H]1O	> 57
CC(C)(C)NCC[C@@H](O)c1cc(C(F)(F)F)nc2c(C(F)(F)F)cccc12	> 57
CCNCCCNCCCNCCCNCC	> 57
COCC(=O)N1CCC2(CCCN(c3ccccc3)C2)CC1	> 57
c1cncc(-c2nc(N3CCNCC3)c3ccccc3n2)c1	> 57
c1ccc(CCN2CCN=C2Cc2ccccc2)cc1	> 57
COC(=O)[C@@]1(Cc2ccccc2)[C@H]2c3cc(C(=O)N4CCCC4)n(Cc4ccc(C)o4)c3C[C@H]2CN1C(=O)c1ccccc1	> 57
Cc1nc2cnc(N3CCNCC3)nc2n(Cc2ccc(F)cc2)c1=O	> 57
COC(=O)[C@H](C)[C@H]1C[C@]1(C)[C@H](NC(=O)OCc1ccccc1)c1ccccc1	> 57
O=c1c(-c2ccc(F)cc2)nc2cnc(N3CCNCC3)nc2n1Cc1cccs1	> 11.4
CCC[C@@H]1C[C@@]1(CCC)C(NS(=O)(=O)c1cccc2cccnc12)c1ccc(Cl)cc1 (some centres not stated)	> 57
NS(=O)(=O)c1cc(C(=O)O)c(Cl)c([N+](=O)[O-])c1Cl	> 57
O=c1[nH]c(=O)c2nc3ccccc3nc2[nH]1	> 57
N#Cc1ccc(CN2CCCC3(CCN(C(=O)c4ccco4)CC3)C2)cc1	> 57
CC(=O)N1CCC2(CCCN(Cc3ccccc3)C2)CC1	> 57
CN1[C@H]2CC(OC(=O)[C@@H](CO)c3ccccc3)C[C@H]1[C@H]1O[C@H]12 (some centres not stated)	> 57
COc1ccc2nccc(C(=O)O)c2c1	> 25.6
CN(Cc1ccco1)c1cc(-c2ccccc2C(F)(F)F)ncn1	> 57
COc1ccc(-c2nc3cnc(N(C)C)nc3n(Cc3cccs3)c2=O)cc1	> 57

Compound	Potency [µM]
Cn1cccc1C(=O)N1CCC2(CC1)CN(c1cccc(-c3ccccc3)c1)C2	> 57
O=C(c1ccc([N+](=O)[O-])cc1)[C@@H](Br)[C@@H](Br)c1ccnc2ccccc12	> 57
CCCN(C/C=C\I)[C@@H]1CCc2cccc(O)c2C1	> 57
O=C(c1ccncc1)N1CCC2(CCCN(C(c3ccccc3)c3ccccc3)C2)CC1	> 57
Nc1nc(N)c2[nH]c(CNc3ccc(C(=O)O)cc3)nc2n1	> 57
COc1ccccc1CCn1c(=O)c(-c2cn(C)c3ccccc23)nc2cncnc21	> 57
Cc1cc(N2CCCCC2)nc2ccc(Cc3ccc4nc(N5CCCCC5)cc(C)c4c3)cc12	> 11.4
CC(C)C[C@@H](CC(=O)N[C@@H](CCC(=O)O)CC(=O)O)NC(=O)[C@@H]1CCCC[C@H]1NC(=O)C[C@@H](NC(=O)C[C@H](CO)NC(=O)[C@@H]1CCCC[C@H]1N)C(C)C	> 25.6
O=c1c(CCc2ccccc2)nc2cnc(N3CCNCC3)nc2n1Cc1cccs1	> 57
CS(=O)(=O)N1CCC2(CCN(c3ccncc3)CC2)CC1	> 57
N[C@H](C(=O)O)c1ccc(C(=O)O)c(O)c1	> 57
Cc1cc(OCC(=O)O)c(Cl)cc1Cl	> 57
CC(C)NC(=O)N1CC[C@@]2(CCCN(C(=O)c3cccc(F)c3)C2)C1	> 57
Cn1c(=S)c2[nH]c(SCCCc3ccccc3)nc2n(C)c1=O	> 57
CN1CCC2(CC1)CCN(S(=O)(=O)c1ccccc1)CC2	> 57
Cc1cc2c(cc1C)NC1=C(N2)O[C@H](c2c[nH]c3ccc(COc4ccccc4)cc23)C1=O	> 57
O=c1c(-c2cc(F)cc(F)c2)nc2cnc(Oc3ccccc3)nc2n1C[C@H]1CCCO1	> 11.4
FC(F)(F)c1ccccc1-c1nc(-n2ccnc2)c2ccccc2n1	> 57
O=C(O)c1ccc(C(=O)O)c2c(C(=O)O)ccc(C(=O)O)c12	> 57
COc1ccccc1CNc1ncnc2ccc(-c3c(C)noc3C)cc12	> 57
CC(C)c1ccc2c([Si](C)(C)C)c3c(nc2c1)-c1cccc(=O)n1C3	> 57
COc1ccc2[nH]c3cc4c(=O)c5cc(OC)ccc5[nH]c4cc3c(=O)c2c1	> 57
Cc1cccc(CNc2ccnc(-c3cccnc3)n2)c1	> 57
C[C@@H](C(=O)Nc1ccc2ccccc2c1)[C@@H]1C[C@@]1(C)[C@@H](NC(=O)c1cccnc1)c1ccccc1	> 57
CCNc1ncc2ncc(=O)n(Cc3cccc(OC)c3)c2n1	> 57
Cc1c(C)c2c(c(C)c1O)CC[C@@](C)(CN1CCN(c3cc(N4CCCC4)nc(N4CCCC4)n3)CC1)O2	> 25.6
